The values that follow come from PubChem BioAssay (Tox21).

The structures appear in SMILES notation. Values joined by “and” are separate entries in the source; they are usually repeats but may differ in a detail not shown here. Equal entries are not always repeated. A number with no mark means an inactive call. Inconclusive results are not listed. Active and inactive are the calls of the source. Unless noted, calls come from the whole dose curve; as a rule, active = well fitted curve in the direction sought with a large enough effect in the repeat runs; inconclusive = weak or mixed curves; inactive = no such curve, though single readings can be large; an effect the other way counts as inactive or inconclusive.

Assay [1] in a line: qHTS assay to identify small molecule antagonists of the glucocorticoid receptor (GR) signaling pathway - cell viability counter screen (AID 720693). Note: nearly all actives have a fitted effect of over 55% in size. For orientation: Quantitative high-throughput screening tests each substance at several concentrations.
Assay [2] in a line: qHTS assay for identifying genotoxic compounds that show differential cytotoxicity against isogenic chicken DT40 cell lines with known DNA damage response pathways - wild type cell line (AID 743012). Note: nearly all actives have a fitted effect of over 60% in size. Note: potency is the fitted concentration of half-maximal effect. In short, it runs like this:
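Quantitative HTS on parental DT40 cells: 40 h compound treatment at 37 C/5% CO2, with viability then determined by CellTiter-Glo luminescence. Values serve as the DNA repair-proficient reference for differential cytotoxicity.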

Assay [3] in a line: qHTS assay for identifying genotoxic compounds that show differential cytotoxicity against isogenic chicken DT40 cell lines with known DNA damage response pathways - Rev3 mutant cell line (AID 743014). Note: nearly all actives have a fitted effect of over 55% in size. Note: potency is the fitted concentration of half-maximal effect.
The nature of assay [4]: qHTS assay for identifying genotoxic compounds that show differential cytotoxicity against isogenic chicken DT40 cell lines with known DNA damage response pathways - Rad54/Ku70 mutant cell line (AID 743015). Note: nearly all actives have a fitted effect of over 60% in size. Note: potency is the fitted concentration of half-maximal effect.
The nature of assay [5]: qHTS assay to identify small molecule antagonists of the androgen receptor (AR) signaling pathway - cell viability counter screen (AID 743033; note: nearly all actives have a fitted effect of over 45% in size; note: potency is the fitted concentration of half-maximal effect).
Assay [6] is described as follows: qHTS assay to identify small molecule antagonists of the androgen receptor (AR) signaling pathway using the MDA cell line - cell viability counter screen (AID 743041; note: nearly all actives have a fitted effect of over 45% in size; note: potency is the fitted concentration of half-maximal effect). The essentials:
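Same-well cytotoxicity was assessed by CellTiter-Fluor in MDA-kb2 AR-luc cells after 16 h of compound treatment under R1881 agonism.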

A short description of assay [7]: qHTS assay to identify small molecule antagonists of the thyroid receptor (TR) signaling pathway (AID 743065). Note: nearly all actives have a fitted effect of over 55% in size. Note: potency is the fitted concentration of half-maximal effect. In short, it runs like this: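 GH3.TRE-Luc rat pituitary cells (two TREs driving luciferase) were dosed with compound, then stimulated with 1 nM T3 (final) for 23.5 h at 37 C. ONE-Glo luminescence was the read-out, with CellTiter-Fluor fluorescence as the cytotoxicity counter-screen.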

Assay [8] relates to thyroid hormone receptor (rat, GH3 cells). Nature of the assay: qHTS assay to identify small molecule agonists of the thyroid receptor (TR) signaling pathway (AID 743066; calls by dose curve).
Assay [9] deals with Estrogen receptor (Homo sapiens) (UniProt P03372). Nature of the assay: qHTS assay to identify small molecule antagonists of the estrogen receptor alpha (ER-alpha) signaling pathway (AID 743069; active = well fitted curve in the direction sought with a large enough effect in the signal ratio in the repeat runs, not every such curve was filed as active; the % refers to the signal ratio). The essentials:
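Reporter cells (ER-alpha-bla, HEK293 background) are conditioned overnight in stripped-serum medium (2% charcoal-stripped FBS). Compound and 17beta-estradiol exposure runs 18 hr at 37C, 5% CO2.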

Assay [10] can be described thus: qHTS assay to identify small molecule antagonists of the estrogen receptor alpha (ER-alpha) signaling pathway - cell viability counter screen (AID 743074; calls by dose curve;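 note: HEK293 cells carrying ER-alpha-UAS-bla reporter stimulated with 17beta-estradiol; nearly all actives have a fitted effect of over 45% in size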; note: potency is the fitted concentration of half-maximal effect).
For assay [11], the target named is Estrogen receptor (Homo sapiens) (UniProt P03372). The assay can be described thus: qHTS assay to identify small molecule agonists of the estrogen receptor alpha (ER-alpha) signaling pathway (AID 743075; calls by dose curve;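 note: HEK293 GripTite cells with ER-alpha and UAS-driven beta-lactamase reporter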).
For assay [12] the target is unchanged. The assay can be described thus: qHTS assay to identify small molecule agonists of the estrogen receptor alpha (ER-alpha) signaling pathway using the BG1 cell line (AID 743079). Note: nearly all actives have a fitted effect of over 20% in size. Note: potency is the fitted concentration of half-maximal effect. The settings on record: BG1Luc4E2 cells, ERE-luciferase agonist, 22 h; activation: at 70.3 µM (top of the series).
Assay [13] can be described thus: qHTS assay to identify small molecule antagonists of the estrogen receptor alpha (ER-alpha) signaling pathway using the BG1 cell line (AID 743080; calls by dose curve;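 note: BG1 cells stimulated with 17beta-estradiol alongside compound; nearly all actives have a fitted effect of over 25% in size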; note: potency is the fitted concentration of half-maximal effect). The essentials:
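Luminescence from a 4×ERE-luciferase reporter in BG1-Luc-4E2 cells served as read-out. Cells, pre-cultured 5 days in stripped-serum phenol-red-free medium, were exposed to compound with 17beta-estradiol co-stimulation for 21.5 h at 37 C.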

A short description of assay [14]: qHTS assay to identify small molecule antagonists of the estrogen receptor alpha (ER-alpha) signaling pathway using the BG1 cell line - cell viability counter screen (AID 743081).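 Note: compound given together with 17beta-estradiol as the ER stimulus; nearly all actives have a fitted effect of over 45% in size.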 Note: potency is the fitted concentration of half-maximal effect.
Another assay deals with Aromatase (Homo sapiens) (UniProt P11511). The assay can be described thus: qHTS assay to identify aromatase inhibitors (AID 743083). Note: nearly all actives have a fitted effect of over 55% in size. Note: potency is the fitted concentration of half-maximal effect.
Assay [15] can be described thus: qHTS assay to identify small molecule antagonists of the thyroid receptor (TR) signaling pathway - cell viability counter screen (AID 743064). Note: nearly all actives have a fitted effect of over 50% in size. In short, it runs like this: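 GH3.TRE-Luc rat pituitary cells dosed after 4 hr plating, co-stimulated with T3 at 1 nM final, incubated 23.5 h at 37 C. Viability measured in the same wells by CellTiter-Fluor fluorescence after 30 min further at 37 C.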

Assay [16] has as its target Androgen receptor (Homo sapiens) (UniProt P10275). The assay can be described thus: qHTS assay to identify small molecule antagonists of the androgen receptor (AR) signaling pathway (AID 743035; active = well fitted inhibition curve with a large enough effect in the signal ratio in the repeat runs, not every such curve was filed as active; the % refers to the signal ratio). The essentials: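 Cell line: GeneBLAzer AR-UAS-bla GripTite (HEK293). Stimulus: R1881 added after compound. Exposure: 16 h, 37C, 5% CO2. Readout: LiveBLAzer B/G FRET fluorescence after 2 h at room temperature.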

Assay [17] shares this target. Nature of the assay: qHTS assay to identify small molecule agonists of the androgen receptor (AR) signaling pathway (AID 743036; active = well fitted activation curve with a large enough effect in the signal ratio in the repeat runs, with a control signal flat, not every such curve was filed as active; the % refers to the signal ratio). The essentials: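 AR-UAS-bla HEK293 cells, plated 4 h before dosing, were treated with compound for 16 h at 37C. beta-Lactamase reporter read after 2 h with LiveBLAzer B/G FRET substrate at room temperature.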
The target is the same in assay [18]. The assay can be described thus: qHTS assay to identify small molecule agonists of the androgen receptor (AR) signaling pathway using the MDA cell line (AID 743040; note: nearly all actives have a fitted effect of over 20% in size). The essentials: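 Human breast carcinoma MDA-kb2 reporter cells (MMTV-luc, AR/GR elements) were treated for 16 h at 37C in 0% CO2 following a 5 h settling period. Signal was quantified by ONE-Glo luminescence.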

For assay [19] the target is unchanged. The assay can be described thus: qHTS assay to identify small molecule antagonists of the androgen receptor (AR) signaling pathway using the MDA cell line (AID 743042; note: nearly all actives have a fitted effect of over 55% in size). In short, it runs like this: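 MDA-kb2 breast carcinoma cells carrying MMTV-luciferase (AR/GR responsive) were co-treated with compounds and the agonist R1881 for 16 h at 37C. Inhibition read as ONE-Glo luminescence; CellTiter-Fluor fluorescence measured in parallel for cytotoxicity.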

Chain of Estrogen receptor (Homo sapiens) (P03372 whole entry, looked up): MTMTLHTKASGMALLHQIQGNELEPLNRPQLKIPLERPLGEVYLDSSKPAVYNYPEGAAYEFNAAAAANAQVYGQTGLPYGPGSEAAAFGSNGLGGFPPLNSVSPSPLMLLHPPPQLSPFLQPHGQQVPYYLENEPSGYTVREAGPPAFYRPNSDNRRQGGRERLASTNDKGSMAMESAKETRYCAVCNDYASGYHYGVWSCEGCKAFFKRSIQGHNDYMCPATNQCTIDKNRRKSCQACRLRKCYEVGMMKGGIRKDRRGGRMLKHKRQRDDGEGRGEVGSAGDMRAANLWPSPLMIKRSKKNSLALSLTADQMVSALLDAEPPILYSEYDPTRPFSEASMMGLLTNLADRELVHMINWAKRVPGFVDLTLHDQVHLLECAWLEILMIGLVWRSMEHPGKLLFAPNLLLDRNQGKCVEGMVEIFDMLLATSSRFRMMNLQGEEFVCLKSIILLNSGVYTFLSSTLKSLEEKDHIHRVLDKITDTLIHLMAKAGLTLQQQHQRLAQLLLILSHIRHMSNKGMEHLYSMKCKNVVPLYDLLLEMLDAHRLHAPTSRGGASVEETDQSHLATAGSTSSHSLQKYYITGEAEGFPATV
Chain of Androgen receptor (Homo sapiens) (P10275 whole entry, looked up): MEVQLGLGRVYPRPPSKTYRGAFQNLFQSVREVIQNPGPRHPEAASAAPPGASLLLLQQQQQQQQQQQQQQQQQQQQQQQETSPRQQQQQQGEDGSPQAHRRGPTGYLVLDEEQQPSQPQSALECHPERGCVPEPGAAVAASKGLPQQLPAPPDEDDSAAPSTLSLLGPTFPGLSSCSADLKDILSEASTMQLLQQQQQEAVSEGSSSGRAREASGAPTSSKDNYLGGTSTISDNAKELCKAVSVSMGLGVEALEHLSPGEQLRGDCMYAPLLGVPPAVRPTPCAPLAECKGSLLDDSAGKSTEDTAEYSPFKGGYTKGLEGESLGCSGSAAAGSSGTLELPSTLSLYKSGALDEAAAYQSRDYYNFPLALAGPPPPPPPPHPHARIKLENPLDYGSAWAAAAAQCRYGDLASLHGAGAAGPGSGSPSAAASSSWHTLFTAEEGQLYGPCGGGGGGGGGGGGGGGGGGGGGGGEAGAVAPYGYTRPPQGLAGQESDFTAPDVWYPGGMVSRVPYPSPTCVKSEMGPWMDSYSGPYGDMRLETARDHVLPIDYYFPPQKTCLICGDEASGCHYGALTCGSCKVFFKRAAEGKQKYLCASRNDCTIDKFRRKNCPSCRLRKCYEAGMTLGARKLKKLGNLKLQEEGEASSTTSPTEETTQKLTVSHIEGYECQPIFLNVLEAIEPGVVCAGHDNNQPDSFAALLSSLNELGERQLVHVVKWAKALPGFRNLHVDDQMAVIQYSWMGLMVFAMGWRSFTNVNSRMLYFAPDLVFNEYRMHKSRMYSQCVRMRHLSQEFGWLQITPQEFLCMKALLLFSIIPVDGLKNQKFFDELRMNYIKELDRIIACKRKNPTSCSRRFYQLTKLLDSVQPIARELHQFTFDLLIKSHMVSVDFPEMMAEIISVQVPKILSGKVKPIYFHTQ
Chain of Aromatase (Homo sapiens) (P11511 whole entry, looked up): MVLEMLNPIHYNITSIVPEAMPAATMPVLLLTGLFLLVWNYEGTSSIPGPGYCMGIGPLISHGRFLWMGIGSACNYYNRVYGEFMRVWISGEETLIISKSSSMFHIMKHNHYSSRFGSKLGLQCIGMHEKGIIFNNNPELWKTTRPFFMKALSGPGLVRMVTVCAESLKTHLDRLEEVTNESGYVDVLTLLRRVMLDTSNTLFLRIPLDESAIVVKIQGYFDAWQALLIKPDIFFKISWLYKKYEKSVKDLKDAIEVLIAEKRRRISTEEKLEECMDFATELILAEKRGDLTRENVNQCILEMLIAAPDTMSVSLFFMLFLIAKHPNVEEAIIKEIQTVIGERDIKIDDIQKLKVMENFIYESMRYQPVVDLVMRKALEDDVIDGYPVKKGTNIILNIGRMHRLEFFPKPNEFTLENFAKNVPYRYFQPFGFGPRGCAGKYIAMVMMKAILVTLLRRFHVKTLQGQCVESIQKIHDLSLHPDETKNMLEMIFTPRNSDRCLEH

With `CCOC(=O)OCC`, the Potency entry in assay [1], in [2], in assay [3], in assay [4], in assay [5] and in assay [6] was “inactive” each time. For the same compound, the Potency entry in assay [7], in [9], in [10], in [11], in [12] and in [13] was “inactive” in each case. The Potency result (in assay [14]; with Aromatase (Homo sapiens)) was “inactive” each time. For the same compound, in [8], the compound was classed as inactive.

On to `O=C(O)c1ccc(CO)o1`, for which the Potency entry in assay [1], in assay [2], in assay [3], in [4], in assay [5] and in assay [6] was “inactive” throughout. Further, the Potency result (in [7]; in [10]; in assay [14]; with Aromatase (Homo sapiens)) was “inactive” in each case. In [8], the compound was called inactive.

On to `Cc1oncc1C(=O)Nc1ccc(C(F)(F)F)cc1`, for which the Potency result in assay [1], in assay [9], in assay [10], in [11], in [12] and in assay [14] was “inactive” each time. Also, the Potency entry with Aromatase (Homo sapiens) is “inactive”. The Potency in assay [2] was 7.7 µM (active); in assay [3], 804 nM (active) and 3.44 µM (active); in [4], 2.27 µM (active) and 4.86 µM (active); in [5], 54.9 µM (active).

On to `CCC(C)(C)C1CCC(O)CC1` (centres undefined), for which the Potency entry in [1], in assay [2], in [3], in assay [4], in assay [5] and in assay [6] was “inactive” throughout. Also, the Potency entry in [7], in assay [9], in assay [10], in assay [11], in [13] and in assay [14] was “inactive” throughout. In addition, the Potency entry in the assay with Aromatase (Homo sapiens) is “inactive”. For the same compound, the outcome in [8] was inactive.

Take `Cc1cc(OI)c(C(C)C)cc1-c1cc(C(C)C)c(OI)cc1C`: the Potency result in assay [1], in assay [2], in assay [3], in [4], in [5] and in [6] was “inactive” each time. The Potency entry (in [15]; in [10]; in assay [14]; with Aromatase (Homo sapiens)) was “inactive” each time. The outcome in [8] was inactive.

As to `CC1=CC(=O)CC(C)(C)C1(O)/C=C/C(C)=C\C(=O)O` (centres undefined), the Potency entry in [1], in [2], in assay [3], in [4], in [5] and in assay [6] was “inactive” in each case. Besides, the Potency result (in assay [7]; in assay [10]; in [14]; with Aromatase (Homo sapiens)) was “inactive” throughout. Besides, the call in [8] was inactive.

For `O=S(=O)(c1ccccc1)c1ccc(Cl)cc1`, the Potency result in [1], in assay [5], in assay [7], in assay [9], in assay [10] and in assay [11] was “inactive” throughout. In addition, the Potency entry (in [14]; in the assay with Aromatase (Homo sapiens)) was “inactive” each time. Besides, the Potency in [2] was 61.1 µM (active); in assay [3] it was 61.1 µM (active); in assay [4], 48.6 µM (active); in [13] it was 68.6 µM (active). The compound was classed as inactive in assay [8].

As for `C=CCOC(=O)/C=C\C(=O)OCC=C`, the Potency entry in [1], in assay [2], in assay [3], in assay [4], in assay [16] and in [17] was “inactive” throughout. In addition, the Potency entry in assay [18], in [19], in assay [15], in assay [7], in assay [9] and in [10] was “inactive” throughout. For the same compound, the Potency entry (in assay [11]; in [12]; in assay [13]; in [14]; with Aromatase (Homo sapiens)) was “inactive” in each case. Moreover, in assay [8], the outcome was inactive.

In the case of `Cc1oc(C)c(C(=O)Nc2ccccc2)c1C`, the Potency result in assay [1], in assay [15] and in assay [11] was “inactive” in each case. Further, the Potency in assay [2] is 13.7 µM (active); in assay [3], 10.9 µM (active); in [4], 13.7 µM (active); with Aromatase (Homo sapiens) it was 13.7 µM (active). Besides, in assay [8], the outcome was inactive.

In the case of `CCCc1c(OCCCOc2ccc(OCC(=O)O)cc2)ccc(C(C)=O)c1O`, the Potency result in [1], in assay [2], in assay [3], in assay [18], in [6] and in assay [19] was “inactive” each time. Also, the Potency result in assay [15], in assay [10], in assay [11], in assay [12], in assay [13] and in [14] was “inactive” each time. Besides, in assay [8], the compound was called inactive.

`CCNC(=O)N1CCN(CCCC(c2ccc(F)cc2)c2ccc(F)cc2)CC1`: the Potency result in assay [1] and in [11] was “inactive” throughout. The Potency in [2] was 5.31 µM (active); in assay [3] it was 7.5 µM (active); in assay [4], 6.68 µM (active); in assay [6], 26.6 µM (active); in assay [7], 21.1 µM (active); in [10] it was 16.9 µM (active). Besides, in [14], the Potency was 29.8 µM (active).

For `O=c1[nH]c2ccc(S(=O)CCN3CCC(Cc4ccc(F)cc4)CC3)cc2o1` (centres undefined), the Potency result in [1], in [5], in assay [6], in assay [15], in assay [9] and in [10] was “inactive” in each case. Moreover, the Potency entry (in assay [11]; with Aromatase (Homo sapiens)) was “inactive” each time. For the same compound, the Potency in assay [2] was 13.7 µM (active); in [4], 6.86 µM (active); in assay [12], 12.2 µM (active). In addition, in [8], the result was inactive.

In the case of `COC(=O)[C@@H]1CC2=CC(=O)CC[C@]2(C)[C@@]23O[C@@H]2C[C@@]2(C)[C@@H](CC[C@@]24CCC(=O)O4)[C@H]13`, the Potency result in assay [1], in assay [2], in [4], in assay [5], in assay [6] and in [15] was “inactive” in each case. Besides, the Potency result in [7], in assay [9], in assay [10], in [11], in assay [12] and in [13] was “inactive” in each case. The Potency result (in assay [14]; with Aromatase (Homo sapiens)) was “inactive” throughout. Moreover, the compound was classed as inactive in assay [8].

`CC1CC(O)CC(C)(C)C1` (centres undefined): the Potency entry in assay [1], in assay [2], in assay [4], in assay [5], in assay [6] and in assay [15] was “inactive” in each case. Besides, the Potency entry (in [7]; in assay [10]; in assay [14]; in the assay with Aromatase (Homo sapiens)) was “inactive” throughout. For the same compound, the outcome in assay [8] was inactive.

For `CCC(C)(O)CCC=C(C)C` (centres undefined), the Potency entry in assay [1], in assay [2], in assay [4], in assay [5], in assay [6] and in [7] was “inactive” each time. Also, the Potency result (in assay [9]; in [10]; in [11]; in assay [13]; in [14]; in the assay with Aromatase (Homo sapiens)) was “inactive” each time. Moreover, the result in [8] was inactive.

For `CCOc1cc(N)c(Cl)cc1C(=O)NCC1CN(Cc2ccc(F)cc2)CCO1` (centres undefined), the Potency result in [1], in [5], in assay [6], in [15], in assay [9] and in assay [10] was “inactive” each time. In addition, the Potency entry (in [11]; in assay [12]; in assay [13]; in assay [14]; with Aromatase (Homo sapiens)) was “inactive” each time. Further, the figures for the Potency in [2] and in assay [4] were 18.8 µM (active) and 21.1 µM (active), respectively. Further, the outcome in assay [8] was inactive.
